# Over roughly 33,000 sequences, “E-score (-0.5 to 0.5)” has its median near -0.056; the highest 2% begin near 0.38. For the sample, the highest values were picked, then their nearest neighbours and some sequences at random.
# Molecular target: Stb4 (UniProt P50104)
# Assay: PBM E-score (8-mer binding enrichment) (E-score (-0.5 to 0.5)); higher = stronger / more preferred TF binding
# Conditions: protein concentration: 200 nM; construct: GST-DNA-binding domain
# Method: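 Universal 'all 10-mer' protein binding microarrays (Agilent AMADID 015681) probed with GST-tagged S. cerevisiae TFs (full-length or DBD) made by in vitro transcription/translation (PURExpress), about 100-200 nM. Bound TF was detected with fluorescent anti-GST. Each ungapped 8-mer (which stands for itself and its reverse complement) is scored by the PBM enrichment score (E-score), a modified Wilcoxon-Mann-Whitney statistic from -0.5 to +0.5, computed with the Universal PBM Analysis Suite. Scale: above 0.35 generally sequence-specific binding.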
# Sequence of UniProt P50104 (P50104 whole entry): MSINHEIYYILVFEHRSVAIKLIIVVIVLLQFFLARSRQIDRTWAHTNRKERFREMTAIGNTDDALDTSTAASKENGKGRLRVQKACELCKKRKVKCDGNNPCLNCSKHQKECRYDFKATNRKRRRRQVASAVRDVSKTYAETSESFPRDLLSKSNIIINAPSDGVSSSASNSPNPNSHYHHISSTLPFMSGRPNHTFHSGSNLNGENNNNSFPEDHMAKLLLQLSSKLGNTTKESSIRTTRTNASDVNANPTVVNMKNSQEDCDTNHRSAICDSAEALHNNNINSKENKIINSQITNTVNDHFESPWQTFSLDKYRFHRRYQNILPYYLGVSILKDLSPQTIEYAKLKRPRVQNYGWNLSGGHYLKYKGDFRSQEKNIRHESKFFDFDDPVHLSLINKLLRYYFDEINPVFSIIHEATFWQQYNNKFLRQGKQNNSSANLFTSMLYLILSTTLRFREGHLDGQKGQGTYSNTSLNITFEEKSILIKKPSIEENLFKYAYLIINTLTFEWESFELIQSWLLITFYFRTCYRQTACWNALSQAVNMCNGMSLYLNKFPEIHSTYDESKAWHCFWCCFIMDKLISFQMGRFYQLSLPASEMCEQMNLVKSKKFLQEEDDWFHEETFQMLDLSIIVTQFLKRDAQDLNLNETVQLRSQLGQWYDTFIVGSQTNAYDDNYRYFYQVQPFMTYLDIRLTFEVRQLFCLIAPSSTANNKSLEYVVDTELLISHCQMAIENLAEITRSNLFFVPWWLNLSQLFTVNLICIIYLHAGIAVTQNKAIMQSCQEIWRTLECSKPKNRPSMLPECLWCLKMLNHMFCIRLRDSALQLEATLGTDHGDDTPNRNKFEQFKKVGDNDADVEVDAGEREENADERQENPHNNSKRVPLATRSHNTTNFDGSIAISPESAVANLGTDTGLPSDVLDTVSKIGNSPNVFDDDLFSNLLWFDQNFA
row,Sequence,PBM E-score
1,GGGGATAA,0.00287
2,TACCCGTA,0.31
3,GTTCCTTA,0.0117
4,TCACGGAA,0.389
5,GCCACCGC,-0.0977
6,GTTGCCGA,0.458
7,GATCGGAC,0.392
8,AGCTCGGA,0.454
9,CGAGTCAA,-0.0247
10,CTCCGAAA,0.357
11,CTGAACAA,-0.0548
12,ACGAATCG,0.0102
13,GTAGCAAA,-0.0766
14,TATTCGAA,-0.2
15,ACATTGCT,-0.233
16,CCCCGAAG,0.354
17,GTGATCTA,-0.0262
18,TCCGGAGA,0.335
19,CTTCCGAC,0.457
20,ATACCCCG,0.205
21,GTCCGACA,0.213
22,AGGAACGA,0.0238
23,GCGAGAAC,-0.021
24,ACAGGACA,-0.0558
25,CGGATACA,0.433

row,Sequence,PBM E-score
1,ACTTTGGC,0.123
2,GAGCCCCC,-0.168
3,CCGAACGC,0.415
4,CTTGCCTA,-0.286
5,ATTCCGGG,0.353
6,CTAGCCCC,-0.0513
7,ATGTCGTA,-0.29
8,CGCGGAAG,0.357
9,ACTCCGGC,0.281
10,CAATCGTC,-0.187
11,AATGTGGA,-0.0863
12,CACGAAAG,-0.148
13,GACTCGGC,0.327
14,GCCGGGAC,0.28
15,CGTCGGGA,0.383
16,GACCGAAA,0.255
17,TCAGGGCA,-0.18
18,CACCCGGA,0.358
19,CACGCTCG,0.119
20,CCCTCGGA,0.464
21,ACCTTCGT,-0.0808
22,CTCCCGAG,0.445
23,AATCCCGT,0.303
24,ATAACCGC,0.0841
25,TATCCTGA,-0.0875

row,Sequence,PBM E-score
1,AATGTCCC,0.169
2,AACTCGGG,0.383
3,TTCCGGAA,0.46
4,ATCAGCAC,-0.139
5,CACGGATG,0.338
6,AAAGTGAC,-0.123
7,GGCGAACC,-0.0255
8,CCGAGCAA,0.406
9,CACCGCAA,0.0924
10,AGCTTCGC,-0.276
11,GACCCGCC,0.0652
12,TCACGAAA,-0.0978
13,AGCCGAGG,0.437
14,ACCCGAGA,0.472
15,ATGCGGGG,0.0133
16,AGTTCCGA,0.474
17,ACGAAATA,-0.111
18,CATTTCCA,-0.196
19,ATCGAACC,0.089
20,CCGCGCAA,0.0559
21,CGGATGAG,0.369
22,AATTTCGG,0.393
23,ACCGAGCC,0.356
24,AACCCGCA,0.156
25,AGCTCACA,-0.192

row,Sequence,PBM E-score
1,CCGCAGTC,0.112
2,ATCGGATG,0.451
3,CGGAACGA,0.399
4,ATCGCATG,-0.117
5,AAAGGAGT,0.0609
6,GCAACGAC,0.0391
7,ATGCGAGG,-0.224
8,CAGAGTGA,-0.0625
9,CTGCCATC,-0.0272
10,GCTCGGCA,0.443
11,CACGGTGG,-0.061
12,AGTCCGAC,0.11
13,GCGAGAAA,-0.00939
14,CCGAGCCC,0.444
15,AGTATCGA,-0.072
16,CCATTCCG,0.35
17,CTATCGGC,0.26
18,CCCGGATA,0.429
19,GATCCCGC,0.225
20,ACCCGATG,0.399
21,CATCGGGA,0.331
22,AATGTGAT,-0.15
23,AGTTCATC,-0.107
24,TCGGGAGA,0.391
25,CCTCCCGA,0.387

row,Sequence,PBM E-score
1,ACGAGGCG,-0.0457
2,AGGATAAA,-0.0635
3,CCATCGCA,-0.229
4,CCATAAGG,-0.314
5,ACTCTCGA,-0.214
6,TGCGGAAA,0.299
7,AACCGGAG,0.23
8,CCTGGGTC,-0.126
9,CTGCCAAC,-0.1
10,GCGAGCGC,-0.103
11,AGTATCTC,-0.0258
12,GTCCCGCA,0.213
13,CGGTCCAG,-0.0508
14,ATTGGTTC,0.0474
15,AAGCCATG,-0.117
16,CACGAGCA,-0.18
17,AACATCGT,-0.0992
18,ATTTCCTG,-0.0528
19,CGTCCGAG,0.257
20,ATCGGATC,0.43
21,ATACCGAT,0.285
22,ATTAGCCG,0.4
23,CCGAAGTC,0.417
24,CACTTCCC,0.0457
25,AATGGTTG,0.02

row,Sequence,PBM E-score
1,GCCATAAC,-0.211
2,AACGGCAT,0.232
3,CCGGCAGA,0.286
4,CACGAGGC,-0.131
5,CGTCCGGA,0.3
6,CAGGATAA,-0.12
7,CAGCCTGG,-0.203
8,CAGGGCAC,-0.15
9,CGATTAAG,-0.128
10,AAAGAGCT,-0.128
11,CATCGGAC,0.259
12,CTATCGGA,0.423
13,CGATCCCG,0.342
14,CGTGCCCA,0.00213
15,GGGCCACA,-0.0749
16,CTCCGATC,0.229
17,AACTTAGT,0.0161
18,ACTTCGGA,0.458
19,CGGAAAAA,0.446
20,ATCCGACG,0.452
21,CCGAAGAG,0.417
22,GTCACCAC,-0.103
23,GTCGAAAA,-0.122
24,AGCATCCA,-0.115
25,ACCATCCG,0.406

row,Sequence,PBM E-score
1,TAGATGCA,-0.222
2,GCCGGACA,0.154
3,ATCCGCAT,0.348
4,CGCATCCA,-0.126
5,GATCCAAA,-0.0151
6,CCGATCCG,0.445
7,AAAGCGTC,-0.194
8,GCATCCGA,0.466
9,AGTTCGCA,-0.158
10,ACTCGTCT,-0.126
11,CCTCGGAC,0.321
12,ACCTCGGG,0.421
13,TTCGGCAA,0.454
14,CCGGTCCC,0.282
15,TGGATACA,-0.147
16,CCGGAAAA,0.441
17,CGTTCCGC,0.412
18,GCCTCGTA,-0.0917
19,ATCCGATC,0.428
20,CCGGTTAA,0.334
21,TTGCACAA,-0.231
22,GTACGGGA,0.222
23,ACCGAGTA,0.321
24,CCGCGGAA,0.352
25,CCTTGATA,-0.351

row,Sequence,PBM E-score
1,ACCGGATA,0.388
2,CAGATCCG,0.416
3,GTCGGTTA,0.343
4,AACCCGAG,0.406
5,CACGAGGG,-0.0631
6,GCGACCAA,-0.183
7,TCCGAAGA,0.458
8,TCATCCAA,-0.191
9,ACCGAGAA,0.311
10,GGCACAAA,0.104
11,GAGTCCCA,0.116
12,CACAGTGG,-0.0386
13,ACATCAAA,-0.0159
14,CGGAATCA,0.388
15,ATCGGCTA,0.403
16,CATTCGTC,-0.0104
17,AAATTGTG,-0.295
18,ATCGGCGC,0.205
19,GTCGCAGA,-0.195
20,GGGAACCA,-0.0292
21,AATGAGAA,-0.0737
22,ATCTCGCC,0.0501
23,GACCTGCC,0.0159
24,ATCGACGC,-0.126
25,CTAAGTCA,-0.0795

row,Sequence,PBM E-score
1,TGCCGGCA,0.296
2,CCGGTAGA,0.264
3,GCGACCCA,-0.00585
4,ATATGGCG,0.0558
5,CACCTCCA,-0.167
6,CCCTAAGG,-0.232
7,ATTCGGCG,0.333
8,GGTTTTTA,-0.0968
9,CCCTACAA,-0.218
10,AGGACCGC,-0.0222
11,CCGGCCGA,0.356
12,CTGGAGCA,-0.262
13,GCCCGGGA,0.308
14,ATCGGCAA,0.366
15,CCCAGTGC,-0.0453
16,CTATCCCC,-0.0734
17,AGCGGAAA,0.333
18,CCATAGCC,0.0889
19,CCCGAAAG,0.393

# — the supplement of paper PMC3334620
